# Compounds with a hit are over-represented: about 17% of the library has one in this group of screens.
# HepG2 tox = qHTS for Inhibitors of TGF-b: Cytotox Counterscreen; AID 588856, 2011; Potency, µM (highest dose often 46.1 µM), for the others: at the top dose activity change, negative = cytotoxicity, actives largely listed as cytotoxic; HepG2 CAGA-GFP viability, ATP luminescence, 18 h; hit rate 0.76% among 410,000
#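 CellTiter-Glo luminescence gave cytotoxicity after 18 hours at 37 degrees C. The cells were HepG2 CAGA-GFP in 1% FBS DMEM, stimulated with 500 pg/mL TGF-beta after compound addition. %Activity was normalised to no-cell wells (complete cell-killing) and DMSO (no toxicity), and curves were fitted and classified.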
# HT1080-NT tox = qHTS for induction of synthetic lethality in tumor cells producing 2HG: qHTS for the HT-1080-NT fibrosarcoma cell line; HT-1080-NT fibrosarcoma viability, CellTiter-Glo ATP luminescence, 48 h; AID 686970, 2013; Potency, µM (top dose mostly 46.1 µM), for inactives: at the highest dose activity, negative = less viability, actives largely listed as cytotoxic; hit rate 1.6% among 360,000;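 also: NT is the 2HG producing partner of a matched IDH1 knockdown line; 0% = DMSO-treated cells and -100% = media-only wells without cells; nearly all actives have a fitted effect of over 55% in size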
#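 Fibrosarcoma NT cells, 750 per well in 5% FBS RPMI, were exposed to compound for 48 hours. Viability: CellTiter-Glo luminescence.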
# TDP1 cell noCPT = qHTS for Inhibitors of human tyrosyl-DNA phosphodiesterase 1 (TDP1): qHTS in cells in absence of CPT | AID 686978, 2013 | Potency, µM (doses to about 46.2 µM), for the others: at the top dose activity change, negative = growth inhibition, most hits filed as inhibitors | hit rate 15% among 420,000 | DT40 Tdp1-/- hTDP1 cells, no CPT, ATP luminescence, 48 h; also: % is scaled to controls: 0 for no effect and ±100 for the full control effect; nearly all actives have a fitted effect of over 55% in size
#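 Growth kinetics read by CellTiter-Glo luminescence after ≥48 hr at 37 °C. Cells: DT40 Tdp1-/- stably carrying human TDP1, 400 per well, compound exposure in the absence of CPT (DMSO vehicle).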
# TGFb SMAD3 inh = qHTS for Inhibitors of TGF-b; HepG2 CAGA-GFP TGF-b/SMAD3 reporter, GFP fluorescence, 18 h; TGF-beta stimulated, 500 pg/mL final; Potency, µM (highest dose often 46.1 µM), without a hit: top-dose activity, negative = inhibition, hits mostly inhibitors; hit rate 1.2% among 410,000; AID 588855, 2011; also: % is scaled to controls: 0 for no effect and ±100 for the full control effect; nearly all actives have a fitted effect of over 65% in size
#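 Smad-responsive CAGA-GFP expression was quantified in HEPG2 cells exposed to compounds and 500 pg/mL final TGF-beta for 18 h at 37 degrees C; unstimulated wells defined full inhibition.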
# HT1080 IDH1KD tx = qHTS for induction of synthetic lethality in tumor cells producing 2HG: qHTS for the HT-1080-IDH1KD cell line | HT-1080 IDH1 knockdown viability, ATP luminescence, 48 h | hit rate 2% among 360,000 | AID 686971, 2013 | Potency, µM (series often up to 46.1 µM), inactives show top-dose activity, negative = toxicity, hits mostly cytotoxic;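 also: 0% = DMSO wells and -100% = cell-free medium wells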
#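 CellTiter-Glo luminescence after 48 h compound exposure at 37 degrees C of IDH1-knockdown HT-1080 cells in 5% FBS RPMI. %Activity scaled between DMSO wells and cell-free media wells, with curves fitted and assigned curve classes.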
# DT40 TDP1 CPT = qHTS for Inhibitors of human tyrosyl-DNA phosphodiesterase 1 (TDP1): qHTS in cells in presence of CPT | Potency, µM (highest dose often 46.2 µM), inactives show at the top dose activity change, negative = growth inhibition, hits mostly inhibitors | hit rate 12% among 420,000 | chicken DT40 Tdp1-/-;hTDP1 cells + 20 nM CPT, ATP luminescence, 48 h | AID 686979, 2013; also: % is scaled to controls: 0 for no effect and ±100 for the full control effect; nearly all actives have a fitted effect of over 55% in size
#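 Cell growth measured by CellTiter-Glo luminescence after a minimum 48 h, 37 C compound exposure with 20 nM CPT in Tdp1-knockout DT40 cells stably expressing hTDP1, seeded 400/well; qHTS titration format.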
# * = called active by the depositor; u = inconclusive; x = not tested or not shown; [ ] = remark or other dose. Calls follow the shape of the dose curve; as a rule, active = well fitted curve in the direction sought with a large enough effect; inconclusive = small, poorly fitted or top-dose-only effect, or another doubt; inactive = no such curve, though single readings can be large; an effect the other way counts as inactive or inconclusive. Potency is read from the fitted curve at half-maximal effect.
SMILES,HepG2 tox,HT1080-NT tox,TDP1 cell noCPT,TGFb SMAD3 inh,HT1080 IDH1KD tx,DT40 TDP1 CPT
COc1ccccc1N1CCN(C(=O)c2cc3cc(Cl)ccc3[nH]2)CC1,-22.8%,-1.4%,18.4µM*,-2.2%,-3.1%,16.4µM*
CCOc1ccc(N2CC(c3nc4ccccc4n3CCCOc3ccccc3OC)CC2=O)cc1 (configuration not stated),-12.9%,x,8.2µM*,-29.5%,x,u
O=S1(=O)CCC(NC(=S)SCCOc2ccccc2)C1 (configuration not stated),-39.9%,-24.2%,10.3µM*,20µM*,-15.8%,8.2µM*
CCNc1nc(SCCOc2ccc(C)cc2)nc(N(C)C)n1,-15.9%,-18.1%,20.6µM*,0.0%,-28.1%,16.4µM*
Cn1c(SCC(=O)NNC(=O)c2ccccc2Br)nnc1C(F)(F)F,-7.4%,-4.1%,-0.9%,-6.2%,-0.7%,-5.0%
Cc1ccc(S(=O)(=O)N2CCC(=O)N([C@H](COCc3cccc(Cl)c3)C(C)C)CC2)cc1,x,-3.1%,16.4µM*,x,6.4%,20.6µM*
CC(C(=O)Nc1ccccc1)n1nnc2sc3c(c2c1=O)CCCC3 (configuration not stated),-25.7%,x,-89.3%,14.1µM*,x,u
CC(=O)N1CCN(c2c(F)c(F)c(C(F)(F)F)c(F)c2F)CC1,-7.9%,-13.8%,14.6µM*,2.2%,-7.1%,u
CN(C)S(=O)(=O)c1ccc(Cl)c(NC(=O)CSc2nc3ccccc3c(=O)n2CCCN2CCOCC2)c1,-2.2%,0.9%,25.9µM*,-26.2%,3.5%,u
COc1ccc(C2C=C(c3ccccc3)Nc3nc(NS(=O)(=O)c4ccc(C)cc4)nn32)cc1 (configuration not stated),1.7%,x,-19.1%,48.0%,x,-12.0%
O=C(CCn1c(=O)c2cccn2c2cccnc21)NCc1ccc(Cl)cc1,-2.9%,x,u,-29.0%,x,-14.9%
COC(=O)c1c(NC(=O)C2CC(=O)NN2Cc2ccccc2)sc(C)c1C (configuration not stated),-20.0%,-11.6%,-18.0%,-5.1%,-1.8%,-11.8%
O=C(CCc1cccnc1)NCC1Cc2cccc(-c3ncccn3)c2O1 (configuration not stated),x,x,11.4%,x,x,2.6%[9.04 µM]
CCCN1C(=O)C(O)(C2COC(C)(C)CC2=O)c2ccccc21 (configuration not stated),3.5%,10.2%,13µM*,-25.6%,u,3.66µM*
Cc1ccc(Sc2cnn(-c3ccccc3)c(=O)c2Cl)cc1,0.1%,-12.6%,29.1µM*,u,-7.7%,u
Cc1ccn2c(c1)nc(=O)c1cc(S(=O)(=O)N3CCCCC3)ccc12,6.1%,18.4%,-16.3%,2.0%,14.9%,10.3%
COc1ccccc1N1CCN(C(C)C(=O)Nc2ccc(S(=O)(=O)N3CCOCC3)cc2)CC1 (configuration not stated),8.7%,4.6%,13µM*,-9.4%,11.7%,u
CCOc1ccc(C(=O)Nc2ccccc2C(=O)OCc2cc(=O)n3nc(C4CC4)sc3n2)cc1,-1.0%,x,-1.0%,4.2%,x,0.8%
Cc1noc(C)c1-c1cc(N(C)Cc2ccco2)ncn1,x,x,-9.9%,x,x,u
COCCc1nn2c(=O)cc(COC(=O)c3ccc(Br)cc3)nc2s1,-34.6%,x,-7.6%,0.5%,x,-5.8%
CCOc1cc(C(=O)OCc2cc(=O)n3nc(C4CC4)sc3n2)cc(OCC)c1OCC,1.8%,x,20.6µM*,-7.2%,x,u
CCCCn1cc(S(=O)(=O)c2ccc(F)cc2)c(=O)c2ccccc21,-0.4%,x,u,18.2%,x,u
Cc1ccc(-n2ncc(Br)c(Br)c2=O)cc1,-109.9%,4.61µM*,3.66µM*,3.16µM*,5.17µM*,4.11µM*
COc1ccc(NC2CCCN(C(=O)c3cc(CC(C)C)nc(N)n3)C2)cc1 (configuration not stated),2.6%,14.6%,20.5%,4.6%,15.2%,-23.3%
CN1CCc2c(sc(/N=C/c3c[nH]c4ccccc34)c2C(N)=O)C1,-32.5%,1.9%,16.4µM*,21.1%,1.0%,-103.4%
SMILES,HepG2 tox,HT1080-NT tox,TDP1 cell noCPT,TGFb SMAD3 inh,HT1080 IDH1KD tx,DT40 TDP1 CPT
Cc1ccccc1S(=O)(=O)NC(=O)C1(C)CCN1C(=O)CCc1cccs1 (configuration not stated),1.7%,u,-14.1%,16.5%,7.2%,-13.2%
Cc1cccc(Oc2ncnc3oc(-c4ccccc4)cc23)c1C,7.7%,3.9%,u,-16.1%,1.6%,u
O=C(Nc1nc2cc3c(cc2s1)OCCO3)c1ccco1,-63.8%,u,16.4µM*,8.1%,u,11.6µM*
CCc1nc(CN2CCOc3ccc(C(O)C4CCCCC4)cc3C2)c(C)[nH]1 (configuration not stated),x,x,18.4µM*,x,x,u
COc1ccc(Br)cc1/C=N/NC(=O)C(c1ccncc1)N1CCOCC1 (configuration not stated),-5.6%,6.2%,23.1µM*,2.8%,-2.7%,u
O=C(Nc1ccncc1)Nc1ccc(Cl)cc1,-28.1%,-15.4%,u,u,-9.8%,u
Cc1c2cnn(-c3ccccc3)c(=O)c2c(C)n1C(C)C(=O)Nc1ccccc1C(F)(F)F (configuration not stated),-28.4%,x,-12.2%,u,x,u
Cc1cc(C)c2cc(CN(Cc3ccco3)C(=S)NCC3CCCO3)c(=O)[nH]c2c1 (configuration not stated),-29.1%,-8.2%,16.4µM*,-21.4%,-10.2%,18.4µM*
O=C(/C=C/Sc1ccccc1)c1ccc(Cl)cc1,11.2µM*,u,16.4µM*,8.91µM*,7.94µM*,u
CC(NC(=O)C1=CC=CN2CCS(=O)(=O)N=C12)c1ccc(Cl)cc1Cl (configuration not stated),-1.8%,-4.2%,u,-21.6%,-0.8%,-25.8%
